# Test results published in PubChem BioAssay AID2284354 (EPA ToxCast).
# Inconclusive results are not listed. The source made the active and inactive calls. Rule for the calls: active = hit-call score of the fitted dose curve at least 0.9, where 1 is the maximum; inconclusive = response in the unintended direction; inactive = score below 0.9.
# Molecular target: human Retinoid X Receptor beta (RXRb), RXRB (gene 6257) (UniProt P28702)
# Test: ATG_hRXRb_EcoTox2: Attagene TRANS-FACTORIAL EcoTox-2 HepG2 Assay for human Retinoid X Receptor beta (RXRb)
# Description: ATG_EcoTox2 is a cell-based, multiplexed assay created by modifying the existing Attagene TRANS-FACTORIAL system to include a panel of nuclear receptors from some or all the following species: human (Homo sapiens), african clawed frog (Xenopus laevis), rainbow trout (Oncorhynchus mykiss), japanese medaka (Oryzias latipes), and zebrafish (Danio rerio). The ECOTOX2-FACTORIAL format uses HepG2, a human liver cell line, with measurements taken at 24 hours after chemical dosing in a 24-well plate. ATG_hRXRb_EcoTox2 is one of 29 assay components calculated in the ATG_EcoTox2 assay. It is designed to make measurements of mRNA induction, a form of inducible reporter, as detected with fluorescence intensity signals by Reverse transcription polymerase chain reaction (RT-PCR) and Capillary electrophoresis technology.The assay endpoint ATG_hRXRb_EcoTox2 was analyzed in the positive analysis fitting direction relative to DMSO as the negative control and baseline of activity. Using a type of inducible reporter, measures of mRNA for gain-of-signal activity can be used to understand the reporter gene at the transcription factor-level as they relate to the gene RXRb. Furthermore, this assay endpoint can be referred to as a primary readout, because this assay has produced multiple assay endpoints where this one serves a reporter gene function. To generalize the intended target to other relatable targets, this assay endpoint is annotated to the nuclear receptor intended target family, where the subfamily is non-steroidal.
# Human liver HepG2 cells are transiently transfected with multiple reporter transcription units (MRTUs) in 6-well plates using FuGene 6 reagent (Roche; 3 ml FuGene/1 mg DNA). The MRTU constructs are regulated by a cis-regulating element (promoter). Each RTU expresses a GAL4-UAS that regulates the transcription of a nearby target reporter gene sequence. A major difference between the CIS and TRANS system is that in CIS activities of endogenous TFs are measured, whereas the TRANS assay evaluates changes in activities of exogenous, chimeric NR-Gal4 proteins. […] At the end of 24 hour incubation, total RNA was isolated using TriZol reagent (Invitrogen). The isolated RNA is then reverse-transcribed using oligo(dT) primer and Mo-MLV reverse transcriptase (Invitrogen) with DNAse I (Ambion) treatment for 30 min. The one-tenth of the produced cDNA was amplified by PCR using Taq DNA polymerase (Invitrogen) and two reporter sequence-specific primers. The PCR products were fluorescently labeled by primer extension with 6-arboxyfluorescein (6-FAM) 5'-labeled reporter sequence-specific primer (2 min at 95 C, 20 s at 68 C and 10 min at 72 C) and these products were digested with 5U of HpaI (New England Biolabs) for 2h at 37 C. The fragments were purified using Qiaquick PCR columns (Qiagen), analyzed on an ABI 3130xL genetic analyzer (Applied Biosystems) with peak positions identified by using a set of X-rhodamine (ROX)-labeled MapMarker1000 molecular weight standards (BioVentures). The raw capillary electrophoresis data was processed using Attagraph software (Attagene).
# Sequence of human Retinoid X Receptor beta (RXRb), RXRB (gene 6257) (P28702 whole entry, looked up): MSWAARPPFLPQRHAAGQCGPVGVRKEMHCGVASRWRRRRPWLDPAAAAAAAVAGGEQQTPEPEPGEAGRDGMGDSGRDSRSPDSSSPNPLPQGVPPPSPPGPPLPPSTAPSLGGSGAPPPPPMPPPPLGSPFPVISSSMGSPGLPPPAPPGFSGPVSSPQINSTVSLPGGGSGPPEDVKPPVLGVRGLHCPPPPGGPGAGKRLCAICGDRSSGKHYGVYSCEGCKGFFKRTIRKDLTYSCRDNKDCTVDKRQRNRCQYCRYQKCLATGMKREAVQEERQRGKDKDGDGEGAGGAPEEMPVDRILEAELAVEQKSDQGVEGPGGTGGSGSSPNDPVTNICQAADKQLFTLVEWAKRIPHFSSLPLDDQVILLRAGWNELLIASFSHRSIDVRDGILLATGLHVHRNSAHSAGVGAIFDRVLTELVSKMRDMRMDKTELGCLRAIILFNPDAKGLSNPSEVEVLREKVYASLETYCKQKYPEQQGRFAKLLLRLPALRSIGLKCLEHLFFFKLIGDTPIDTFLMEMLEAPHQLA
Structure (SMILES),outcome,AC50
C[C@]12C=CC(=O)C=C1CC[C@@H]1[C@@H]2C(=O)C[C@@]2(C)[C@H]1CC[C@]2(O)C(=O)CO,inactive,
CC(C)(Oc1ccc(CCNC(=O)c2ccc(Cl)cc2)cc1)C(=O)O,inactive,
CN(CCOc1ccc(CC2SC(=O)NC2=O)cc1)c1ccccn1 (centres undefined),,13 µM (active)
C[C@@H]1C[C@H]2[C@@H]3CCC4=CC(=O)C=C[C@]4(C)[C@@]3(F)[C@@H](O)C[C@]2(C)[C@@]1(O)C(=O)COP(=O)(O)O,inactive,
CC(c1cc2ccccc2s1)N(O)C(N)=O (centres undefined),inactive,
CC(C)(Oc1ccc(Cl)cc1)C(=O)O,inactive,
CC(C)(Oc1ccc(C2CC2(Cl)Cl)cc1)C(=O)O (centres undefined),inactive,
Cc1ccc(C)c(OCCCC(C)(C)C(=O)O)c1,,18.6 µM (active)
CC(C)OC(=O)C(C)(C)Oc1ccc(C(=O)c2ccc(Cl)cc2)cc1,inactive,
